In the library only some 8.7% were active in any assay of this set; here they are far more common.
HP1b chromo inh: HP1-beta chromodomain-methylated histone interaction inhibition | P83916 | AlphaScreen HP1-beta / biotin-H3K9me3 peptide binding | Potency, µM (top dose mostly 114 µM), for the others: top-dose activity change, negative = inhibition, hits mostly inhibitors | hit rate 0.56% among 390,000 | AID 540317; note: nearly all actives have a fitted effect of over 70% in size
Target sequence (P83916 whole entry, looked up): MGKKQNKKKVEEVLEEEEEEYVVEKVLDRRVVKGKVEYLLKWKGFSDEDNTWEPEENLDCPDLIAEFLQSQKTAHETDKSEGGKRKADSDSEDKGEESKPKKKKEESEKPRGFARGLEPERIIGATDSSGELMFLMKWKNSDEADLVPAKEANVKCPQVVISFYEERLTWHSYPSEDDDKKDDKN
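Compound inhibition of the preformed complex between 50 nM HP1-beta and 50 nM biotinylated H3K9me3 peptide was read by AlphaScreen. Buffer was PBS pH 7.4 with 0.01% Tween-20. Incubations ran 30 min at room temperature, with 10 ug/mL donor/acceptor beads.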
12-LOX inh: blocks human arachidonate 12S-lipoxygenase; P18054; purified 12hLO, xylenol orange hydroperoxide absorbance; Potency, µM (series often up to 108 µM), for the others: at the top dose activity change, negative = inhibition, hits mostly inhibitors; hit rate 1.1% among 580,000; AID 1671190; note: % is set by controls: 0 for no effect and ±100 for the full control effect
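Hydroperoxide product was detected by ferrous iron/xylenol orange as the 573 to 405 nm absorbance ratio. Arachidonic acid at 40 uM (final) was turned over for 30 min at room temperature by 150 nM human 12hLO, pH 7.0 Hepes buffer, after 15 min compound preincubation.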
JMJD2A Tudor: inhibitors of human JMJD2A Tudor domain; Potency, µM (doses to about 114 µM), inactives show at the highest dose activity change, negative = inhibition, actives largely listed as inhibitors; AID 504339; O75164; AlphaScreen JMJD2A-Tudor / H3K4me3 peptide binding; hit rate 4.4% among 390,000; note: % is set by controls: 0 for no effect and ±100 for the full control effect; nearly all actives have a fitted effect of over 50% in size
BAZ2B block: inhibitors of human BAZ2B bromodomain | Q9UIF8 | AlphaScreen BAZ2B-H3K14Ac peptide displacement | Potency, µM (top dose mostly 114 µM), inactives show at the highest dose activity change, negative = inhibition, usual class: inhibitors | hit rate 4.4% among 360,000; note: % is set by controls: 0 for no effect and ±100 for the full control effect; nearly all actives have a fitted effect of over 60% in size
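Protein-peptide AlphaScreen: BAZ2B 50 nM, b-H3K14Ac 50 nM, 1x PBS pH 7.4 + 0.01% Tween-20. Preincubation 30 min RT; cpd 30 min RT (top 110 uM); beads 20 min RT, light-protected.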
Sfp PPTase inh: blocks B. subtilis Sfp PPTase activity. Biochemical Sfp PPTase activity, qHTS. Potency, µM, inactives show largest response in the series, negative = inhibition, actives largely listed as inhibitors. hit rate 3.5% among 310,000;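 note: the enzyme is Sfp with the accession as filed and its product quenches rhodamine fluorescence; 0% = enzyme reaction without inhibitor and -100% = no enzyme wells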
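Buffer: 50 mM Hepes-Na pH 7.6, 10 mM MgCl2, 0.01% Nonidet P-40, 0.01% BSA. Enzyme 15 nM, pre-exposed to compound 15 min; substrates then added and fluorescence change tracked over 30 min.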
G9a block: inhibitors of human histone lysine methyltransferase G9a; Q96KQ7; G9a H3K9 monomethylation, AlphaScreen, 2 h; Potency, µM (top dose mostly 102 µM), for the others: top-dose activity, negative = inhibition, hits mostly inhibitors; hit rate 8.8% among 350,000; AID 504332; note: % is set by controls: 0 for no effect and ±100 for the full control effect; nearly all actives have a fitted effect of over 75% in size
Target sequence (Q96KQ7 913-1193 limits assumed): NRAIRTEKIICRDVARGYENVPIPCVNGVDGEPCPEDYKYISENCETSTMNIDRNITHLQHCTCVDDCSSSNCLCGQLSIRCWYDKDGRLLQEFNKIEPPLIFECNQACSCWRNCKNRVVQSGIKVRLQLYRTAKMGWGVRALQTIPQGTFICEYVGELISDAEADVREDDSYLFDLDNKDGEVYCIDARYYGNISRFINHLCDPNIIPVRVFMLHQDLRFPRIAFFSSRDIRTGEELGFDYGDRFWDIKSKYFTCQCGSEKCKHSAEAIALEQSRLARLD
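Readings reflect AlphaScreen signal from monomethyl-H3K9 antibody detection. HMT at 20 nM; substrate b-H3K9 500 nM; cofactor SAM 20 uM; 2 h RT reaction; compounds tested as titrations in qHTS with 15 min preincubation.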
Starred values were filed as active, the others as inactive; ? = inconclusive; . = no result shown; ! = a repeat was not active; [ ] = dose if it differs, or a comment. Calls come from the whole dose curve; as a rule, active = well fitted curve in the direction sought with a large enough effect; inconclusive = small, poorly fitted or top-dose-only effect, or another doubt; inactive = no such curve, though single readings can be large; an effect the other way counts as inactive or inconclusive. Potency is the fitted concentration of half-maximal effect.

SMILES	HP1b chromo inh	12-LOX inh	JMJD2A Tudor	BAZ2B block	Sfp PPTase inh	G9a block
CC1CCCN(CC(=O)NCCC2=CCCCC2)C1 (stereo unspecified)	.	2.7%	.	.	.	.
O=C(c1ccc(C(F)(F)F)cc1)N1CCC2(C1)C(=NC1CCCC1)NC(=O)N2c1cc(F)cc(F)c1 (stereo unspecified)	.	8.6%[6.33 µM]	.	.	.	.
Cc1cccc(-c2n[nH]c(=S)n2/N=C/c2ccc(C)o2)c1	-33.3%	?	7.94µM*	-30.5%	?	2µM*
O=C(O)COc1ccc(/C=C/c2ccc3cccc([N+](=O)[O-])c3n2)cc1	?	-24.4%	?	56.2µM*	-9.5%	28.2µM*
OC[C@@H]1CNC[C@H]1C1CCN(Cc2ccc(Cl)c(F)c2)CC1	.	12.9%	.	.	.	.
O=C(c1cccc(F)c1)N1CCC2(CC1)CC(OCC1CC1)CCO2 (stereo unspecified)	.	-14.4%	.	.	.	.
O=C(O)C(Cc1ccc(Cl)cc1)Sc1nc2ccccc2[nH]1 (stereo unspecified)	-10.7%	?	-2.1%	-1.2%	-7.9%	50.1µM*
O=C(Nc1ccccc1C(F)(F)F)c1nc2ccccc2nc1N1CCOCC1	.	-19.6%	.	.	.	.
O=C(c1c(O)c2ccc(Cl)cc2[nH]c1=O)C1CC1	.	-7.1%	.	.	44.7µM*!	-0.1%[59 µM]
COc1ccc(CC(C)N2CCN(Cc3ccccc3)CC2)cc1OC (stereo unspecified)	24.1%	.	-14.4%	-20.3%	12.5%	-7.2%[59 µM]
CN(C)C(=O)N1CCn2nc(CNC(=O)c3cc4ccccc4n3C)cc2C1	.	14.6%	.	.	.	.
CC(=O)C1=C(S(=O)(=O)c2ccc(C)cc2)CS(=O)(=O)C1	14.1µM*	?	22.4µM*	?	5.62µM*	1.26µM*
CCOC(=O)N1CCC(N2Cc3cccc(C(=O)NC(C)c4ccc5c(c4)OCCO5)c3C2=O)CC1 (stereo unspecified)	22.5%	5.5%[57.4 µM]	-31.7%	-10.3%	-22.3%	39.8µM*
CCOc1cc(/C=N/N2C(=O)NC3(CCCCC3)C2=O)cc(Br)c1O	11.4%	54.2%	-15.9%	.	13.9%	?
C=CCNc1nc(-c2ccc(NC(C)=O)cc2F)cs1	.	-29.7%	.	.	.	.
Cc1cccc(OCC(=O)N/N=C/C=C/c2ccco2)c1	-1.3%	?	-35.0%	?	?	8.91µM*
Cc1ccccc1-c1cn(-c2ccccc2)c(=S)[nH]1	-19.3%	?	?	?	?	1.41µM*
CCN1CCN(c2ccc(S(=O)(=O)N3CCCCC3)cc2NC(=O)c2cccc(C)c2[N+](=O)[O-])CC1	-1.7%	?	-33.8%	-35.2%	.	50.1µM*
CCCNc1nc(NCC)nc(OC)n1	16.9%	298.1%	-1.8%	-19.1%[57.1 µM]	6.6%	43.0%
COCCCNc1nc2c(c(=O)n(C)c(=O)n2C)n1Cc1cccc(Br)c1	.	24.7%	.	.	.	.
CC(=O)OCC(=O)c1ccc2ccn(C(C)=O)c2c1	34.6%	-0.9%	1.4%	-1.7%	20.2%	8.8%[59 µM]
CCC(=O)NCCc1sc(-c2ccc(F)cc2)nc1C	.	-1.9%	.	.	.	.
Cc1ccc(Cl)cc1N1CCN(S(=O)(=O)c2cn(C)c(C)n2)CC1	6.6%[57 µM]	-7.1%	56.2µM*	-22.3%	.	0.7%[59 µM]
CC#Cc1cc2c(cc1O)CCC1C2CCC2(C)C(O)CCC12 (stereo unspecified)	?	44.7µM*	79.4µM*	.	.	.
Cc1ccc(C(C(=O)NCC2CCCO2)N(Cc2ccccc2)C(=O)c2ccc(-c3ccccc3)[nH]2)o1 (stereo unspecified)	-19.5%	-22.4%	?	39.8µM*	-11.4%	-5.6%[59 µM]
SMILES	HP1b chromo inh	12-LOX inh	JMJD2A Tudor	BAZ2B block	Sfp PPTase inh	G9a block
Cc1cc(C(=O)N/N=C/c2cc(Br)c(Br)o2)n[nH]1	-1.9%	2.7%	?	-26.4%	?	10µM*
Cc1ccnc2nc(C(=O)Nc3nccs3)nn12	27.5%	?	10µM*	?	-11.7%	?
CC1CCC(C(C)C)[C@H](OC(=O)c2ccccc2)C1 (stereo partly specified)	.	.	.	.	12.9%	.
O=C(O)CCc1cccc(Br)c1	.	16.3%	.	.	.	.
Cc1ccc(C)c(OCCCCCn2ccnc2)c1	1.2%	23.8%	?	?	-9.8%	?
Cc1ccc2[nH]c(C)c(CCNC(=O)C3CCCCC3C(=O)OCC(F)(F)F)c2c1 (stereo unspecified)	-20.9%	-23.8%	70.8µM*	?	-5.5%	-43.4%[59 µM]
C/C(=N\O)C1(C)CC2=C(CCCC2(C)C)CC1C (stereo unspecified)	.	-9.5%	.	.	.	.
CCc1noc(-c2cn(C3CCN(C(=O)c4cccc(Br)c4)C3)nn2)n1 (stereo unspecified)	.	0.4%	.	.	.	.
CC(=O)Nc1nc(=O)c2ccccc2s1	16.4%	?	-28.2%	4.3%	?	22.4µM*
CC(=O)N(\C=C/C=C/C=C1\Sc2ccccc2C1=O)c1ccccc1	12.6µM*	15.8µM*	7.94µM*	7.08µM*	-32.9%	10µM*
CCOCC(=O)Nc1nc2ccccc2s1	42.3%	-1.7%	-3.1%	13.8%	50.1µM*	5.0%[59 µM]
O=[N+]([O-])c1ccc(S(=O)(=O)NN=C2CCCCC2)cc1	-12.5%	-1.0%	-7.6%	.	.	.
COc1cc(/C=N/n2c(-c3ccc4c(c3)NC(=O)CO4)csc2=Nc2cccc(C)c2)ccc1O	?	?	?	8.91µM*	-27.4%	10µM*
Cc1cccc(NC(=O)c2cccc(C(=O)Nc3cccc(C)c3)n2)c1	-2.6%	?	-20.9%	.	.	.
O=C(Cc1ccccc1F)Nc1cccc2cccnc12	42.2%	-7.1%	10.7%	10.3%	10.5%	32.5%[59 µM]
COc1ccc(NC(=O)CNCCC2=CCCCC2)cc1	0.9%	18.0%	-15.7%	6.8%	2.6%	-4.5%[12.7 µM]
C[C@H](c1ccccc1)N1C[C@H](COCc2ccccc2)Oc2cc(N3CCC[C@H]3CO)ccc2S1(=O)=O	.	50.1µM*	.	.	.	.
O=C(NCC(=O)N1CCN(CC(=O)N2CCOCC2)CC1)c1ccc(N2CCCC2=O)cc1	.	-49.8%	.	.	.	.
COc1ccc(-c2cc(C(=O)NCc3cc(C)on3)c3c(c2)N(C)CCO3)cc1OC	.	-9.3%[176 µM]	.	.	.	.
COc1ccccc1CCC(=O)N1CCC2(CC1)NC(=O)N(c1ccc(F)cc1)N2	.	3.16µM*	.	.	.	.
N#CCc1ccc(C(=O)c2ccccc2F)s1	15.4%	-20.4%	-11.9%	50.1µM*	-9.7%	?
Cc1cccc(NC(=O)N2CCC(CCNS(=O)(=O)c3ccc(C(C)(C)C)cc3)CC2)c1	.	20.9%	.	.	.	.
